From PubChem BioAssay (NCATS)
Results filed as inconclusive are left out. Calls of active or inactive are those of the source. Calls come from the whole dose curve; as a rule, active = well fitted curve in the direction sought with a large enough effect; inconclusive = small, poorly fitted or top-dose-only effect, or another doubt; inactive = no such curve, though single readings can be large; an effect the other way counts as inactive or inconclusive.

Key:
MCC-26 = assay: qHTS assay to identify novel small-molecules to repurpose for Merkel cell carcinoma treatment (AID 1296009); conditions: MCC and control cell lines, CellTiter-Glo viability, 72 h; series mostly up to 46 µM; note: nearly all actives have a fitted effect of over 60% in size
Procedure, shortened: (§1)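 qHTS format: cells treated with library compounds in DMSO across 8 (NPC) or 11 (MIPE) concentrations. Readout after 72 hr at 37 degree celsius was CellTiter-Glo luminescence.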

MKL-1 = assay: as above; conditions: MCC and control cell lines, CellTiter-Glo viability, 72 h; series mostly up to 46 µM
Procedure, shortened: as §1

MKL-2 = assay: as above; conditions: MCC and control cell lines, CellTiter-Glo viability, 72 h; series mostly up to 46 µM
Procedure, shortened: as §1

UISO = assay: as above; conditions: MCC and control cell lines, CellTiter-Glo viability, 72 h; series mostly up to 46 µM
Procedure, shortened: as §1

WaGa = assay: as above; conditions: MCC and control cell lines, CellTiter-Glo viability, 72 h; series mostly up to 46 µM
Procedure, shortened: as §1

C33A = assay: Primary qHTS to identify gynecologic anti-cancer compounds using libraries of approved drugs and bioactive compounds (AID 1345084); conditions: Gynecologic cancer cell panel viability, ATPlite luminescence, 48 h; series mostly up to 57.5 µM; note: nearly all actives have a fitted effect of over 55% in size
Procedure, shortened: (§2)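 Cells, 1,000 per well, plated 16 h, then exposed 48 h at 37 C to compounds. Viability by ATPlite luminescence after 15 min at room temperature.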

CAOV3 = assay: as above; conditions: Gynecologic cancer cell panel viability, ATPlite luminescence, 48 h; series mostly up to 57.5 µM
Procedure, shortened: as §2

CASKI = assay: as above; conditions: Gynecologic cancer cell panel viability, ATPlite luminescence, 48 h; series mostly up to 57.5 µM
Procedure, shortened: as §2

Es-2 = assay: as above; conditions: Gynecologic cancer cell panel viability, ATPlite luminescence, 48 h; series mostly up to 57.5 µM
Procedure, shortened: as §2

NIH3T3 = assay: qHTS assay to identify novel small-molecules to repurpose for Merkel cell carcinoma treatment (AID 1296009); conditions: MCC and control cell lines, CellTiter-Glo viability, 72 h; at 44.8 µM (top of the series) unless noted; note: nearly all actives have a fitted effect of over 60% in size
Procedure, shortened: as §1

Measured: Potency

C[C@]12CC[C@@H]3c4ccc(OC(=O)N(CCCl)CCCl)cc4CC[C@H]3[C@@H]1CC[C@@H]2O
inactive: MCC-26 | MKL-1 | MKL-2 | UISO | WaGa

Nc1ccccc1
not listed: NIH3T3
inactive: all other assays above

CCCCCCC(=O)CCCCCC/C=C/C[C@@H](O)[C@H](O)[C@@](N)(CO)C(=O)O
not listed: NIH3T3
inactive: all other assays above

O=c1oc2ccccc2c(O)c1Cc1c(O)c2ccccc2oc1=O
inactive: all assays above

CC(C)c1cccc(C(C)C)c1O
not listed: NIH3T3
inactive: all other assays above

COc1cccc([C@@]2(O)CCCC[C@@H]2CN(C)C)c1
inactive: all assays above

Clc1cccc(SC2CCNCC2)n1
not listed: NIH3T3
inactive: all other assays above

C[C@H]1[C@@H]2Cc3ccc(O)cc3[C@@]1(C)CCN2C
inactive: MCC-26 | MKL-1 | MKL-2 | NIH3T3 inactive [at 231 µM] | UISO | WaGa | C33A | CAOV3 | CASKI | Es-2

CCC(CC)(CNC(=O)CCCO)c1cccc(OC)c1
inactive: all assays above

Nc1ccccc1C(=O)O
not listed: NIH3T3
inactive: all other assays above

O=C1OC(c2ccc(O)c(S(=O)(=O)O)c2)(c2ccc(O)c(S(=O)(=O)O)c2)c2c(Br)c(Br)c(Br)c(Br)c21
inactive: all assays above

CN1CC[C@]23c4c5ccc(O)c4O[C@H]2[C@@H](O)CC[C@H]3[C@H]1C5
not listed: NIH3T3
inactive: all other assays above

C[N+]1(CCF)[C@@H]2CC[C@H]1CC(OC(=O)C(O)(c1ccccc1)c1ccccc1)C2 (stereo not given in full)
inactive: all assays above

CC(C)(N)Cc1ccccc1Cl
not listed: NIH3T3
inactive: all other assays above

COc1c2c(cc3c1OCO3)CCN(C)C2
not listed: NIH3T3
inactive: all other assays above

CC(C)C[C@H](CN)CC(=O)O
inactive: MCC-26 | MKL-1 | MKL-2 | UISO | WaGa

Nc1ccc([As](=O)(O)O)cc1
inactive: all assays above

COc1ccc2c(c1OC)C(=O)O[C@H]2[C@@H]1c2cc3c(cc2CCN1C)OCO3
not listed: NIH3T3
inactive: all other assays above

c1ccc(N2CCNCC2)cc1
inactive: all assays above

C#CC(O)(C=CCl)CC (stereo not given)
inactive: all assays above

CC1(C)C(C=C(Cl)Cl)C1C(=O)OC(C#N)c1cccc(Oc2ccccc2)c1 (stereo not given)
inactive: all assays above

c1ccc2c(c1)sc1ccccc12
inactive: all assays above

O=c1[nH]oc2c1CCNC2
not listed: NIH3T3
inactive: all other assays above

Clc1ccccc1N1CCNCC1
inactive: all assays above
